Results filed as inconclusive are left out. Entries that show only a call come without a potency. Calls of active or inactive are those of the source. Unless noted, the call rests on the fitted dose curve.
What was measured:
[1] = Confirmatory qHTS for VERO E6 Cytotoxicity Assay: Counterscreen for SARS-CoV-2 CPE Assay (AID 1508605); further: nearly all actives have a fitted effect of over 60% in size; further: potency means the concentration at half of the fitted maximal effect
[2] = Confirmatory qHTS for activators (rescue) of SARS-CoV-2 Cytopathic Effect (CPE) (AID 1508606); further: nearly all actives have a fitted effect of over 70% in size; further: potency means the concentration at half of the fitted maximal effect
[3] = Cytotoxicity counterscreen for inhibitors of SARS-CoV-2 cell entry (AID 1645845); further: nearly all actives have a fitted effect of over 50% in size; further: potency means the concentration at half of the fitted maximal effect
Outline: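 Counterscreen run in the same HEK293-ACE2 line as the pseudotyped-particle entry assay, without particles. Viability after 48 h at 37 C was read as ATP luminescence, scaled between cell-containing and cell-free wells.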

[4] = Primary qHTS to identify inhibitors of SARS-CoV-2 cell entry (AID 1645846); details: activity change, negative = inhibition: at 57.1 µM (top of the series) unless noted; further: nearly all actives have a fitted effect of over 45% in size; further: potency means the concentration at half of the fitted maximal effect
Outline: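 HEK293-ACE2 (Expi293F, stable hACE2), 1500 cells/well, o/n 37C; cpd 23 nL pin, 1 h; MLV-PP w/ SARS-CoV-2-S (Wuhan-Hu-1, Δ19 C-term); 48 h 37C; Bright-Glo luminescence; normalized vs S-PP and bald PP.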

[5] = Confirmatory qHTS to identify inhibitors of SARS-CoV-2 cell entry (AID 1645844); further: potency means the concentration at half of the fitted maximal effect; nearly all actives have a fitted effect of over 45% in size
Outline: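 HEK293-ACE2, overnight seeding; cpd 1 h, 37C/5% CO2; + SARS-CoV-2-S MLV PP (Wuhan-Hu-1, ΔC19); 48 h; Bright-Glo luminescence. Data normalised to S PP and bald PP wells.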

[6] = Primary qHTS for inhibitors of La Crosse Virus (LACV) - induced cell death in SH-SY5Y cells (AID 1508616; active means well fitted curve in the direction sought with a large enough effect; an effect the other way counts as inactive or inconclusive;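 further: top concentration of the series differs between compounds; higher means more rescue of cells from virus-induced death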)
Outline: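 Rescue of virus-induced death was read as ATPLite luminescence after 6 days at 37C, scaled between DMSO wells with LACV and without virus. Cells were SH-SY5Y, 6000/well, infected at 0.01 MOI after compound addition.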

[7] = target: Calcium and integrin-binding protein 1 (Homo sapiens) (UniProt Q99828); assay: Validation qHTS for Identification of Calcium Integrin Binding protein 1 (CIB1) Competitor (AID 1508618; active means well fitted curve in the direction sought with a large enough effect; an effect the other way counts as inactive or inconclusive)
Outline: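 CIB1-GST (1 uM final) incubated 15 min at room temperature with compounds (up to 114 uM), then FITC-labelled alphaIIb peptide (100 nM) added. FP read (Ex 480/Em 540) after 15 min, pH 7.4 buffer containing 5 mM CaCl2.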

[8] = target: Calcium and integrin-binding protein 1 (Homo sapiens) (UniProt Q99828); assay: Primary qHTS for Identification of Calcium Integrin Binding Protein 1 (CIB1) Competitor (AID 1508620; active means well fitted curve in the direction sought with a large enough effect; an effect the other way counts as inactive or inconclusive;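 further: GST tagged CIB1 binding a fluorescein labelled alphaIIb integrin peptide tracer; top concentration of the series differs between compounds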)
Outline: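 Fluorescence polarization competition: GST-tagged CIB1 (1 uM final) preincubated with compound 15 min at room temperature, then FITC-labelled alphaIIb peptide (100 nM final) added. After 15 min at room temperature, polarization read at Ex 480/Em 540.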

[9] = Primary qHTS for small molecule stabilizers of the endoplasmic reticulum resident proteome: Secreted ER Calcium Modulated Protein (SERCaMP) assay (AID 1508630; active means well fitted curve in the direction sought with a large enough effect; an effect the other way counts as inactive or inconclusive)
Outline: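 The SH-SY5Y reporter protocol was run at 3 concentrations up to 38.3 uM (primary) or 11 concentrations (follow-up): 16 h compound, 100 nM thapsigargin for 4 h, then extracellular luciferase luminescence.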

[10] = A High-Content qHTS Against Drug Library for the Identification of Small Molecules that Inhibit DYT1 Early Onset Primary Dystonia-Associated Cell Pathology (AID 1645839)
Outline: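 Cells were seeded and left for 24 h, then dosed with compound alongside tetracycline induction of mutant EGFP-TorsinA. They were incubated for 48 h, fixed in 4% paraformaldehyde, permeabilized and imaged for mislocalization (%pathology) and cell count.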

[11] = target: Cytochrome P450 2D6 (Homo sapiens) (UniProt P10635); assay: Cytochrome P450 family 2 subfamily D member 6 (CYP2D6) small molecule antagonists: luciferase biochemical (cell-free) qHTS assay (AID 1645840; active means well fitted curve in the direction sought with a large enough effect in the repeat runs; an effect the other way counts as inactive or inconclusive; further: nearly all actives have a fitted effect of over 55% in size)
Outline: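 P450-Glo CYP2D6 system: proluciferin substrate converted by enzyme to luciferin, read by luminescence proportional to activity. Enzyme-substrate mix with compound 10 min at room temperature, then NADPH regeneration 1 h before detection reagent.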

[12] = target: Cytochrome P450 2C9 (Homo sapiens) (UniProt P11712); assay: Cytochrome P450 family 2 subfamily C member 9 (CYP2C9) small molecule antagonists: luciferase biochemical (cell-free) qHTS assay (AID 1645842; active means well fitted curve in the direction sought with a large enough effect in the repeat runs; an effect the other way counts as inactive or inconclusive; further: nearly all actives have a fitted effect of over 55% in size)
Outline: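 P450-Glo CYP2C9 system: proluciferin substrate with enzyme in mix containing 0.4% BSA, 10 min at room temperature, then NADPH regeneration solution added and incubated 1 h at 37C. Detection reagent stopped reaction; luminescence read after 20 min as RLU.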

[13] = target: Papain (Carica papaya) (UniProt P00784); assay: Primary qHTS assay for inhibitors of the protease papain (AID 1645873; active means well fitted curve in the direction sought with a large enough effect; an effect the other way counts as inactive or inconclusive;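 further: papain turnover of Z-FR-AMC read as the AMC fluorescence gain over 10 min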)
[14] = Primary qHTS for inhibitors of nuclear receptor binding SET domain protein 2 (NSD2) in an isogenic RCH-ACV NSD2 p.E1099K mutant (9B) (AID 1645876; active means well fitted curve in the direction sought with a large enough effect; an effect the other way counts as inactive or inconclusive; further: nearly all actives have a fitted effect of over 70% in size)

Cytochrome P450 2D6 (Homo sapiens), sequence (P10635 whole entry, looked up): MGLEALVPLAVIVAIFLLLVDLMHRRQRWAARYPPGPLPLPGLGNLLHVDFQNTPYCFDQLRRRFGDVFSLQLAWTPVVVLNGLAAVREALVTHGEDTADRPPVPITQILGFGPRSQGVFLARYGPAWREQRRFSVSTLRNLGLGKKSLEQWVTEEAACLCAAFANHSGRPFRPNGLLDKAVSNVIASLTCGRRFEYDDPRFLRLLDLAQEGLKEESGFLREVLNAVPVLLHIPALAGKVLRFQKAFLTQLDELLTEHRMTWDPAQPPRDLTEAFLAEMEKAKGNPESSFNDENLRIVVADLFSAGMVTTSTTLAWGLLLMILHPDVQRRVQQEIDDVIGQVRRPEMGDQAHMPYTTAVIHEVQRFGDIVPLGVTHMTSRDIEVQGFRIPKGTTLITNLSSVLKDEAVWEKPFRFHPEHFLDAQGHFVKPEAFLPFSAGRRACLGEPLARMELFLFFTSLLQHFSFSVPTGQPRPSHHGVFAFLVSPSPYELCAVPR
Cytochrome P450 2C9 (Homo sapiens), sequence (P11712 whole entry, looked up): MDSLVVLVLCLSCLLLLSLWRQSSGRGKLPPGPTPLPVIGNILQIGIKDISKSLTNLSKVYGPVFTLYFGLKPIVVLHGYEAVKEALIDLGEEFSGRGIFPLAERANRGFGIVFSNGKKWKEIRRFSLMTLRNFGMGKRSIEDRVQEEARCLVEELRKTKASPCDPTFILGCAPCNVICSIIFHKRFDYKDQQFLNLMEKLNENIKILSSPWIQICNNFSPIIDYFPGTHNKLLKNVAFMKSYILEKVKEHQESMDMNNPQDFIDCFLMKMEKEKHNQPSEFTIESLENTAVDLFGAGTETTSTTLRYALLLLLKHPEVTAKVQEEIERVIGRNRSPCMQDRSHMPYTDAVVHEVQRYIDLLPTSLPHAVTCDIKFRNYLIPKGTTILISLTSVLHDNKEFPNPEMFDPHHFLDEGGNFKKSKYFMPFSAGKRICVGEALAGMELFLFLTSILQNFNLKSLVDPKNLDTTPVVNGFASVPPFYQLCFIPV
Calcium and integrin-binding protein 1 (Homo sapiens), sequence (Q99828 whole entry, looked up): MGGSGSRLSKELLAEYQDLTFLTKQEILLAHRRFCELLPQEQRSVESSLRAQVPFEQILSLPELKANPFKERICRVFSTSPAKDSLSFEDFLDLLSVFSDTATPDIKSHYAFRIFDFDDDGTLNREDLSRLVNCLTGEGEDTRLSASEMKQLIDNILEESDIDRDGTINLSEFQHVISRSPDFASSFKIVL
Papain (Carica papaya), sequence (P00784 whole entry, looked up, the tested form may be a part): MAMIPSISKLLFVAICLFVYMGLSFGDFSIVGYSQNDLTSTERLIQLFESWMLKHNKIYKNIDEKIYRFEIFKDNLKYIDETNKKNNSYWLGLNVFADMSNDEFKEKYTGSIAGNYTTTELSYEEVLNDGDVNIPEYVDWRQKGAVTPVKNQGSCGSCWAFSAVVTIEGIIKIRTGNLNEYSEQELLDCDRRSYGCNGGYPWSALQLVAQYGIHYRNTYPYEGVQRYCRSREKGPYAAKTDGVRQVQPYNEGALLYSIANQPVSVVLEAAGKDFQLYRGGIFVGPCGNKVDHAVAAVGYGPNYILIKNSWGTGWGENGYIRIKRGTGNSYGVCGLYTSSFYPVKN

SMILES: CC(C)COCC(CN(Cc1ccccc1)c1ccccc1)N1CCCC1 (stereo not drawn)
- Potency [1]: inactive
- Potency [2]: 11.2 µM (active)
- Potency [3]: inactive
- Potency [4]: 14.1 µM (active)

SMILES: CN(C)CCCN1c2ccccc2Sc2ccccc21
- Potency [1]: inactive
- Potency [5]: 27.1 µM (active)
- Potency [3]: inactive
- Potency [4]: 14.1 µM (active)

SMILES: Fc1ccc(C(c2ccc(F)cc2)N2CCN(C/C=C/c3ccccc3)CC2)cc1
- Potency [1]: inactive
- Potency [2]: 11.2 µM (active)

SMILES: CN1CCC(=C2c3ccccc3CCc3sccc32)CC1
- Potency [1]: inactive
- Potency [2]: 11.2 µM (active)
- Potency [5]: 21.5 µM (active)
- Potency [3]: inactive
- Potency [4]: 14.1 µM (active)

SMILES: CN(C)CCOC(c1ccccc1)c1ccc(Br)cc1 (stereo not drawn)
- Potency [1]: inactive
- Potency [5]: 2.41 µM (active)
- Potency [3]: inactive
- activity change, negative = inhibition [4]: -67.2%

SMILES: O=c1[nH]c2ccccc2n1CCCN1CCN(C(c2ccccc2)c2ccccc2)CC1
- Potency [2]: 11.2 µM (active)
- Potency [3]: inactive

SMILES: CC(=O)c1ccc2c(c1)N(CCCN1CCC(CCO)CC1)c1ccccc1S2
- Potency [1]: inactive
- Potency [2]: 11.2 µM (active)
- Potency [5]: 22.4 µM (active)
- Potency [3]: inactive

SMILES: CCN(CC)CCOc1ccc2c(c1)C(=O)c1cc(OCCN(CC)CC)ccc1-2
- Potency [1]: 11.2 µM (active)

SMILES: CN(C)[C@@H](CCOc1cccc2ccccc12)c1ccccc1
- Potency [1]: inactive
- Potency [2]: 10 µM (active)
- Potency [3]: inactive
- Potency [4]: 10 µM (active)

SMILES: COc1ccc(C(=O)N2CCCC2=O)cc1
- outcome [6]: inactive
- outcome [7]: inactive
- Potency [8]: inactive
- outcome [9]: inactive
- outcome [10]: inactive
- Potency [11]: inactive
- Potency [12]: inactive
- Potency [3]: inactive
- Potency [4]: inactive
- activity change, negative = inhibition [4]: 9.75%
- outcome [13]: inactive
- Potency [14]: inactive

SMILES: O=C(O)c1nn(Cc2ccc(Cl)cc2Cl)c2ccccc12
- outcome [6]: inactive
- outcome [7]: inactive
- Potency [8]: inactive
- outcome [9]: inactive
- outcome [10]: inactive
- Potency [11]: inactive
- Potency [12]: inactive
- Potency [3]: inactive
- activity change, negative = inhibition [4]: -33.8%
- Potency [14]: inactive

SMILES: CCCCOc1cc(C(=O)NCCN(CC)CC)c2ccccc2n1
- Potency [1]: inactive

SMILES: COc1ccc2cc1Oc1ccc(cc1)C[C@H]1c3c(cc4c(c3Oc3cc5c(cc3OC)CCN(C)[C@@H]5C2)OCO4)CCN1C
- Potency [1]: 11.2 µM (active)
- Potency [2]: 1 µM (active)
- Potency [3]: 14.1 µM (active)

SMILES: O=C(CCCN1CCN(c2ccc(F)cc2)CC1)NC1c2ccccc2CSc2ccccc21 (stereo not drawn)
- Potency [1]: inactive
- Potency [2]: inactive
- Potency [5]: 1.92 µM (active)
- Potency [3]: inactive

SMILES: COC(=O)[C@H]1[C@H]2C[C@@H]3c4[nH]c5cc(OC)ccc5c4CCN3C[C@H]2C[C@@H](OC(=O)/C=C/c2ccc(O)c(OC)c2)[C@@H]1OC
- Potency [1]: inactive
- Potency [2]: 12.6 µM (active)
- Potency [5]: 30.4 µM (active)
- Potency [3]: inactive
- Potency [4]: 12.6 µM (active)

SMILES: CN(C)CCCN1c2ccccc2Sc2ccc(C(F)(F)F)cc21
- Potency [2]: 10 µM (active)

SMILES: Oc1c(I)cc(Cl)c2cccnc12
- Potency [1]: 3.16 µM (active)

SMILES: CCN(CC)CCCC(C)Nc1c2ccc(Cl)cc2nc2ccc(OC)cc12 (stereo not drawn)
- Potency [1]: 11.2 µM (active)
- Potency [2]: inactive
- Potency [3]: inactive

SMILES: CCC(=O)c1ccc2c(c1)N(CCCN(C)C)c1ccccc1S2
- Potency [1]: inactive
- Potency [2]: 11.2 µM (active)
- Potency [3]: inactive

SMILES: CCOC(=O)[C@H](CCc1ccccc1)N[C@H]1CCc2ccccc2N(CC(=O)O)C1=O
- Potency [1]: inactive
- Potency [3]: inactive
- activity change, negative = inhibition [4]: -24.9%

SMILES: O=C(CCC1CCN(Cc2ccccc2)CC1)c1ccc2c(c1)NCCCC2
- Potency [1]: inactive

SMILES: CCCCN(CCCC)CCC(O)c1cc2c(Cl)cc(Cl)cc2c2cc(C(F)(F)F)ccc12 (stereo not drawn)
- Potency [2]: 3.55 µM (active)
- Potency [3]: inactive

SMILES: CC1CCCCN1CCCOC(=O)c1ccc(OC2CCCCC2)cc1 (stereo not drawn)
- Potency [1]: inactive
- Potency [2]: 8.91 µM (active)
- Potency [3]: inactive

SMILES: CCCN(CCC)C(=O)C(CCC(=O)OCCCN1CCN(CCOC(=O)Cc2c(C)n(C(=O)c3ccc(Cl)cc3)c3ccc(OC)cc23)CC1)NC(=O)c1ccccc1 (stereo not drawn)
- Potency [1]: inactive
- Potency [2]: 10 µM (active)
- Potency [3]: inactive
- Potency [4]: 28.2 µM (active)

SMILES: NC(=O)CN1CCCC1=O
- outcome [6]: inactive
- outcome [7]: inactive
- Potency [8]: inactive
- outcome [9]: inactive
- outcome [10]: inactive
- Potency [11]: inactive
- Potency [12]: inactive
- Potency [3]: inactive
- Potency [4]: inactive
- outcome [13]: inactive
- Potency [14]: inactive

SMILES: CCCOC(C(=O)OC1CCN(C)CC1)(c1ccccc1)c1ccccc1
- Potency [1]: inactive
- Potency [3]: inactive

SMILES: CN1CCCCC1CCN1c2ccccc2Sc2ccc(S(C)=O)cc21 (stereo not drawn)
- Potency [1]: inactive
- Potency [5]: 1.08 µM (active)
- Potency [3]: inactive

SMILES: Clc1ccc2c(c1)CCc1cccnc1C2=C1CCNCC1
- Potency [1]: inactive

SMILES: CN1CCN(CCCN2c3ccccc3Sc3ccc(S(=O)(=O)N(C)C)cc32)CC1
- Potency [1]: inactive
- Potency [3]: inactive
- Potency [4]: 25.1 µM (active)

SMILES: COC(=O)C1=C(C)NC(C)=C(C(=O)O[C@@H]2CCCN(Cc3ccccc3)C2)[C@@H]1c1cccc([N+](=O)[O-])c1
- Potency [1]: 11.2 µM (active)
- Potency [2]: inactive

Reference: PubChem BioAssay (NCATS)
